Measurements: PubChem BioAssay AID624300 (Southern Research Specialized Biocontainment Screening …, 2012)
Hit rate of the full screen: of about 2,400 compounds, about 360 (15%) were called active.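 How the source made its calls: active means viability falls under 70% at one or more tested concentrations, taken as toxicity; inactive means viability stays over 70% at every dose.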 These entries were drawn from the full list. Measured potencies and affinities stand elsewhere.

Assay: viability loss in HeLa cells – cytotoxicity control for MgcRacGAP inhibitor project, dose response (AID 624300);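 further: 100% = median of untreated control wells on the same plate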
Details: CellTiter-Glo luminescence, 24 h; series mostly up to 100 µM; viability: at the top concentration

Row | SMILES | viability
1 | Cc1cc(O)ccc1N=Cc1c(C(F)(F)F)[nH][nH]c1=O | 96.6% (inactive)
2 | Nc1ccc2c(c1)OCCOCCOCCOCCOCCO2 | 97.6% (inactive)
3 | Oc1ccccc1CNc1ccc2c(c1)OCCO2 | 99.8% (inactive)
4 | Nc1ccc2nc(CCCCc3nc4ccccc4[nH]3)[nH]c2c1 | 96.5% (inactive)
5 | CCOC(=O)c1cc(NCc2cccs2)ccc1N1CCOCC1 | 95.5% (inactive)
6 | CN1CCN(/N=C/c2nc(-c3ccccc3)n3ccccc23)CC1 | 103% (inactive)
7 | CN(C)c1ccc(Nc2ccc([N+](=O)[O-])cn2)cc1 | 109% (inactive)
8 | c1cc(CNc2ccc3c(c2)OCCO3)ccn1 | 105% (inactive)
9 | Cc1ccc(CN2CCN(Cc3ccco3)CC2)cc1 | 92.4% (inactive)
10 | CN1CCCN(Cc2ccccc2C(F)(F)F)CC1 | 96.8% (inactive)
11 | Cc1ccc(NC(=O)CN(C)C2CCCCC2)cc1Cl | 122% (inactive)
12 | CN1C(=O)NC(c2ccc(O)cc2)C2=C1CN(c1ccc(O)cc1)C2=O (stereo not drawn) | 111% (inactive)
13 | COc1ccc(/C=N/NC(=O)c2cccc(S(=O)(=O)N3CCCC3)c2)cc1O | 98.2% (inactive)
14 | CN(C)c1cc(NC(=O)CN2CCCC2)c2ccccc2n1 | 91.6% (inactive)
15 | CCOc1ccc(CNC2CCCc3ccccc32)cc1 (stereo not drawn) | 87% (inactive)
16 | Nc1ccn([C@@H]2O[C@H](CNCC3=CCOc4ccc(O)cc43)[C@@H](O)[C@H]2O)c(=O)n1 | 103% (inactive)
17 | O=C(c1cc(C2CC2)nn1-c1ccccc1)N1CCN(c2ccc(O)cc2)CC1 | 106% (inactive)
18 | O=C(c1ccccc1)c1ccc(C(=O)N2CCN(c3ccc(O)cc3)CC2)cc1 | 91.1% (inactive)
19 | O=C(CN1CCCCCC1)Nc1nc2ccccc2s1 | 92.9% (inactive)
20 | Cc1ccc(NC(=O)CN2CCC(Cc3ccccc3)CC2)cc1S(=O)(=O)N(C)C | 82.5% (inactive)
21 | CN(C)/N=C/c1ccc(N2CCOCC2)cc1 | 99.3% (inactive)
22 | Cn1c(N2CCOCC2)c(/C=N/O)c2ccccc21 | 95.4% (inactive)
23 | COc1ccc(NC(=S)NNS(=O)(=O)c2ccc3ccccc3c2)c(OC)c1 | 103% (inactive)
24 | O=C(NC(=S)N1CCN(c2ccc(O)cc2)CC1)c1ccco1 | 98.4% (inactive)

Row | SMILES | viability
25 | COc1cccc(N2CC(C(=O)Oc3ccc4ccccc4c3)CC2=O)c1 (stereo not drawn) | 102% (inactive)
26 | COc1ccc(Cn2nnnc2C(c2cccnc2)N2CCN(c3ccc(O)cc3)CC2)cc1 (stereo not drawn) | 94.8% (inactive)
27 | CC1(C)CC(=O)C(C=Nc2ccc(O)cc2)=C(O)C1 | 102% (inactive)
28 | CC1(C)CC(=O)C=C(Nc2ccc(O)cc2)C1 | 100% (inactive)
29 | Cc1ccc(/C=N/Nc2ccc(Cl)c(C(=O)O)c2)s1 | 97.3% (inactive)
30 | CCN(CC(=O)Nc1ccc(S(=O)(=O)N2CCCC2)cc1)CC(=O)Nc1cccc(OC)c1 | 98.4% (inactive)
31 | O=[N+]([O-])c1ccc(Oc2cccc3cccnc23)c([N+](=O)[O-])c1 | 100% (inactive)
32 | Nc1cc(SCc2ccc([N+](=O)[O-])cc2)ncn1 | 98.7% (inactive)
33 | Cc1ccc(S(=O)(=O)Oc2ccc(/C=C3/C(=N)N4C(=NC3=O)SN=C4S(C)(=O)=O)cc2)cc1 | 106% (inactive)
34 | COc1cc2nc(=S)n(CCCN3CCOCC3)c(N)c2cc1OC | 98.3% (inactive)
35 | CC(Oc1ccc(Cl)cc1Cl)C(=O)Nc1ccc(O)cc1 (stereo not drawn) | 113% (inactive)
36 | Oc1ccc(NCc2ccccc2OCc2ccccc2F)cc1 | 108% (inactive)
37 | COc1cccc(CNc2ccc3c(c2)ncn3C)c1OC | 96.4% (inactive)
38 | COc1cccc(CNc2ccc(N3CCCCC3)cc2)c1OC | 91.9% (inactive)
39 | O=C(c1c(Cl)cccc1Cl)N1CCN(c2cccc3[nH]ccc23)CC1 | 85.3% (inactive)
40 | COc1ccc(N2CCC(CNC(=S)Nc3cccc(C)c3)C2)cc1 (stereo not drawn) | 81.7% (inactive)
41 | Cc1nc2ccccc2n2c(O)c(CC(=O)O)cc12 | 101% (inactive)
42 | Clc1cc(Cl)c(OCCCCn2cncn2)c(Cl)c1 | 93.2% (inactive)
43 | COc1cc(/C=N\N=C2/SC(CC(=O)O)C(=O)N2c2ccc(O)cc2)ccc1O (stereo not drawn) | 108% (inactive)
44 | CCN(CC)c1ccc(S(=O)(=O)N2CCOCC2)cc1NC(=O)COC(=O)/C=C/c1ccc(O)c(OC)c1 | 91% (inactive)
45 | CCN(CC)S(=O)(=O)c1ccc(C)c(NC(=O)CN2CCN(Cc3ccccc3)CC2)c1 | 95.8% (inactive)
46 | CCn1cnc2cc(NCc3ccc(OC)cc3)ccc21 | 98.5% (inactive)
47 | COc1ccc2c(c1)-c1nc(/N=C/c3ccccc3O)sc1CC2 | 111% (inactive)
48 | Cn1cccc1/C=N/N1CCN(c2ccccc2)CC1 | 104% (inactive)

Row | SMILES | viability
49 | Cc1cc(=O)[nH]c(N/N=C/c2ccc(O)c(O)c2)n1 | 101% (inactive)
50 | Cc1cc(C)n(CCC(=O)N/N=C/c2ccc(O)cc2)n1 | 96.2% (inactive)
51 | COc1cc(/C=N/NC(=O)c2nc(C)cc(C)n2)ccc1O | 105% (inactive)
52 | COc1cc(/C=N/Nc2cccc3cccnc23)cc(OC)c1O | 95.5% (inactive)
53 | COc1cc(/C=C/C(=O)OCC(=O)N2CCCc3ccccc32)ccc1O | 97.4% (inactive)
54 | COc1cc(/C=C/C(=O)OCC(=O)NC(=O)NC(C)(C)C)ccc1O | 88.8% (inactive)
55 | COc1cc(/C=C/C(=O)OCC(=O)NC2CCS(=O)(=O)C2)ccc1O (stereo not drawn) | 109% (inactive)
56 | COc1ccc(N2CCN(C(c3cccs3)C(C)NC(=O)c3ccco3)CC2)cc1 (stereo not drawn) | 94.4% (inactive)
57 | O=C1NN(c2ccc(Br)cc2)C(=O)/C1=C\c1ccc(O)cc1O | 87.2% (inactive)
58 | O=C1NN(c2ccccc2)C(=O)C1=Cc1ccccc1O | 104% (inactive)
59 | C(=N\N1CCOCC1)/c1nc(-c2ccccc2)n2ccccc12 | 101% (inactive)
60 | COc1cc(OC)cc(C(=O)N2CCN(Cc3ccccc3Br)CC2)c1 | 86.6% (inactive)
61 | COc1cc(/C=N/NC(=O)CCN2CCCCC2)ccc1O | 101% (inactive)
62 | COc1ccc2nc(C)cc(SCC(=O)N/N=C/c3ccc(O)c(O)c3)c2c1 | 97.9% (inactive)
63 | COc1ccc2c(/C=N/Nc3ccc(C(=O)O)cc3)c[nH]c2c1 | 102% (inactive)
64 | COc1cc(/C=N/Nc2ccccn2)cc(OC)c1O | 91.8% (inactive)
65 | COc1ccc2c(c1)-c1nc(/N=C/c3cccc(OC)c3O)sc1CC2 | 112% (inactive)
66 | CN1CCCCCC1=Nc1ccccc1C#N | 92.2% (inactive)
67 | CCn1c(C)nc2cc(C(=O)N/N=C/c3cccc(O)c3O)ccc21 | 108% (inactive)
68 | O=c1/c(=C/c2ccc(O)cc2)sc2n1CCCN=2 | 102% (inactive)
69 | Cc1c(N=Nc2ccc(O)cc2)c(=O)n(-c2ccccc2)n1C | 103% (inactive)
70 | Oc1ccc(Nc2ccnc3cc(Cl)ccc23)cc1 | 95.1% (inactive)
71 | NC(=S)NNc1ccnc2cc(Cl)ccc12 | 88% (inactive)
72 | Cc1ccc(NCc2ccco2)cc1C | 105% (inactive)

Row | SMILES | viability
73 | COc1cc(/C=N/NC(=O)CCC(=O)Nc2ccc(F)cc2)ccc1O | 103% (inactive)
74 | CN(C)c1ccc(N/C=C/C(=O)C(C)(C)C)cc1 | 96.1% (inactive)
75 | COc1cc(/C=N/N=C(\N)c2nonc2N)ccc1O | 91.8% (inactive)
76 | CNc1nnc(-c2ccc(N(C)C)cc2)s1 | 106% (inactive)
77 | CCN(CC)c1ccc(N=Cc2c(C)[nH]c3ccccc23)cc1 | 87.1% (inactive)
78 | COCCNCC(=O)Nc1ccc(C)c(S(=O)(=O)N2CCCCC2)c1 | 101% (inactive)
79 | CCN(CC)c1ccc(/C=N\NC(N)=O)cc1 | 90.5% (inactive)
80 | COc1cc(/C=N/NC(=O)c2ccoc2C)ccc1O | 84.7% (inactive)
81 | COc1cc(OC)c(Cl)cc1N | 103% (inactive)
82 | CCc1cc(/C(Cc2csc(C)n2)=N/O)c(O)cc1O | 95.9% (inactive)
83 | CCc1cc(/C(Cc2ccccn2)=N\O)c(O)cc1O | 89.5% (inactive)
84 | COc1ccc(C)cc1NCc1cccc(OC)c1OC | 99.1% (inactive)
85 | Cn1cccc1/C=N/N1CCN(c2ccccn2)CC1 | 99.6% (inactive)
86 | Cc1ccc(C(C)C)c(OCCCCN2CCNCC2)c1 | 89.7% (inactive)
87 | Cc1ccc(C(C)(C)C)cc1S(=O)(=O)N1CCC(C(=O)N2CCN(c3ccc(O)cc3)CC2)CC1 | 82.4% (inactive)
88 | N#C/C(=C/c1ccc(N2CCCCCC2)o1)c1ccc(Cl)cc1 | 81.8% (inactive)
89 | Cc1ccc(/C(C#N)=C\c2ccc(N3CCOCC3)o2)cc1 | 95.3% (inactive)
90 | Nc1sc(-c2ccccc2)c(Cc2ccccc2)c1C(=O)O | 87.5% (inactive)
91 | COc1ccc2c(c1)c(C(=O)N/N=C/c1ccc(O)c(O)c1)c(C)n2C | 94.3% (inactive)
92 | COc1cccc(OCC(O)CN2CCN(C)CC2)c1 (stereo not drawn) | 102% (inactive)
93 | CCN1CCN(CC(O)COC(c2ccccc2)c2ccccc2C)CC1 (stereo not drawn) | 104% (inactive)
94 | O=[N+]([O-])c1ccc(Sc2cccc3cccnc23)c([N+](=O)[O-])c1 | 101% (inactive)
95 | O=[N+]([O-])c1cccc(CN2CCN(Cc3ccco3)CC2)c1 | 101% (inactive)
96 | CCc1cc(-c2[nH]ncc2-c2nc3ccccc3n2C)c(O)cc1O | 91% (inactive)

Row | SMILES | viability
97 | CCOc1cc(/C=N/Nc2nc(=O)[nH]nc2C)ccc1O | 91.2% (inactive)
98 | COc1cc(/C=N/Nc2ccc(C(F)(F)F)cn2)ccc1O | 89.1% (inactive)
99 | COc1ccc(CN2CCN(C(=O)CC(C)C)CC2)cc1OC | 102% (inactive)
100 | Cc1nnc2ccc(Oc3ccc(-c4ccccc4)cc3)nn12 | 95.5% (inactive)
101 | Nc1cc2c(cc1N)-c1ccccc1C2 | 94.9% (inactive)
102 | CC(=O)c1ccc2c(c1)Nc1ccccc1S2 | 94.2% (inactive)
103 | CCOC(=O)Nc1ccc2c(c1)Nc1ccccc1S2 | 96.4% (inactive)
104 | O=C(Sc1n[nH]c(=O)[nH]c1=O)c1ccccc1 | 101% (inactive)
105 | CCN(CC)c1ccc(/C=N/N2CCN(Cc3ccccc3)CC2)cc1 | 90.3% (inactive)
106 | O=C(Nc1ccc(N2CCCCCC2)cc1)c1ccc[nH]1 | 89.3% (inactive)
107 | CC(C)(C)N1C(=O)c2ccc(C(=O)Nc3ccc(O)cc3)cc2C1=O | 99.5% (inactive)
108 | Oc1ccc(/C=C/c2ccc3ccccc3n2)cc1 | 87.7% (inactive)
109 | O=C(O)c1ccc2nc(-c3ccco3)c(-c3ccco3)nc2c1 | 95% (inactive)
110 | COc1cc(/C=C2\SC(=S)N(NC(=O)c3ccncc3)C2=O)ccc1O | 90.9% (inactive)
111 | COc1cc(C=C2NC(=O)NC2=O)ccc1O | 108% (inactive)
112 | CCOc1cc(/C=C2\SC(N)=NC2=O)ccc1O | 95.2% (inactive)
113 | CCOC(=O)C1CCCN(C2=NC(=O)/C(=C/c3ccc(O)c(OC)c3)S2)C1 (stereo not drawn) | 91.8% (inactive)
114 | COc1cc(/C=C2/SC(=S)N(c3c(C)n(C)n(-c4ccccc4)c3=O)C2=O)ccc1O | 90.8% (inactive)
115 | COc1cc(/C=C2\SC(N3CCC(C)CC3)=NC2=O)ccc1O | 106% (inactive)
116 | COc1cc(/C=C2\SC(=Nc3c(C)n(C)n(-c4ccccc4)c3=O)NC2=O)ccc1O | 97.3% (inactive)
117 | O=C1/C(=C\c2ccc(O)c(O)c2)N=C2CCCCCN12 | 98.1% (inactive)
118 | COc1cc(/C=N/NC(=O)c2cccc(N3CCCC3=O)c2)ccc1O | 97.9% (inactive)
